# Only some compounds are listed: those with a hit (about 1.3% of all), similar ones and a draw of the others.
# TbPYK inhibitor – blocks Trypanosoma brucei pyruvate kinase; Q57TT1; TbPYK enzyme, Kinase-Glo Plus ATP luminescence, 45 min; Potency, µM (titrated, usually from 76.8 µM), most hits filed as inhibitors; 410,000 compounds, 0.12% hits; also: nearly all actives have a fitted effect of over 50% in size
#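 ADP (130 uM final) triggers the TbPYK reaction after compound addition; incubation is 45 min at room temperature. Kinase-Glo Plus is then added and luminescence imaged. Normalized data are fitted to concentration-effect curves.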
# LmPK inh – inhibitors of Leishmania mexicana pyruvate kinase | Q27686 | AID 1721 | 290,000 compounds, 0.37% hits | purified LmPK, Kinase-Glo ATP luminescence, 1 h | Potency, µM (titrated, usually from 57.5 µM), actives largely listed as inhibitors
# Target sequence (Q27686 whole entry, looked up): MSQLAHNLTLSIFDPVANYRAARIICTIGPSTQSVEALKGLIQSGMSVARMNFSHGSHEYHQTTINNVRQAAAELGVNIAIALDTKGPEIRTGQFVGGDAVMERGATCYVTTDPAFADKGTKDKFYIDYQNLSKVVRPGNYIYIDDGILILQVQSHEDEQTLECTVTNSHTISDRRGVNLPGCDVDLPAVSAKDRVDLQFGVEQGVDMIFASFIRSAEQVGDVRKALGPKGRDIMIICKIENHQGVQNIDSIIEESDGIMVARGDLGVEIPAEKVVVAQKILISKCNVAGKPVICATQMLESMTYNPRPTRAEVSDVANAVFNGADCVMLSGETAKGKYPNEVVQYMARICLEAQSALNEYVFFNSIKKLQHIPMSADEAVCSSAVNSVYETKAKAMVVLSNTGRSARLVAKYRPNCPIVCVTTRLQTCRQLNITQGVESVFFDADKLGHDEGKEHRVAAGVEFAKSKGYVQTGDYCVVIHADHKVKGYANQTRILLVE
#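 qHTS format; LmPK 0.1 nM; substrates PEP 0.5 mM and ADP 0.1 mM. One-hour room-temperature incubation, then coupled luciferase luminescence; 0.5 nM enzyme wells mark activation.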
# VACV Venus inh – vaccinia inhibition (Venus reporter); Potency, µM (top dose mostly 36.5 µM), most hits filed as inhibitors; Vaccinia virus Venus reporter expression, fluorescence; AID 720580; 330,000 compounds, 0.46% hits; calls by dose curve; tested in A549 cells; also: nearly all actives have a fitted effect of over 30% in size
# RE007 growth inh – less growth of the S. pombe RE007 Vpr strain | S. pombe RE007 Vpr strain, BacTiter-Glo ATP luminescence, 24 h | 360,000 compounds, 0.21% hits | Potency, µM (titrated, usually from 92.2 µM), actives largely listed as inhibitors; active = well fitted falling curve with a large enough effect; inconclusive = small, poorly fitted or top-dose-only effect; inactive = no such curve, though single readings can be large or run the other way; also: nearly all actives have a fitted effect of over 50% in size
#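 Fission yeast strain RE007, carrying one chromosomally integrated HIV-1 vpr copy, was seeded at OD 0.01 in PMG+AL medium with 23 nL pinned compound. After 24 h at 30 °C and 99% humidity, viability was read by BacTiter-Glo luminescence.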
# VACV mCherry inh – vaccinia inhibition (mCherry reporter); Vaccinia virus mCherry reporter infection, fluorescence; Potency, µM (highest dose often 36.5 µM), usual class: inhibitors; 310,000 compounds, 0.63% hits; AID 720579; calls by dose curve; tested in A549 cells; also: nearly all actives have a fitted effect of over 35% in size
# AMA1-RON2 inh – disrupts binding of P. falciparum AMA1 to RON2; AlphaScreen AMA1-biotinylated RON2 peptide binding; Potency, µM (highest dose often 58.2 µM), hits mostly inhibitors; 360,000 compounds, 0.2% hits; also: nearly all actives have a fitted effect of over 45% in size
#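 AMA1 (3D7) with his tag at 25 nM final met compounds first, then biotinylated RON2 peptide at 25 nM; detection used donor plus acceptor beads, 10 µg/mL apiece, read by AlphaScreen after 30 min at room temperature.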
# A number is an active result; 0 = inactive; ? = inconclusive; - = no result given; [ ] = dose if it differs, or a comment. Unless noted, calls follow the shape of the dose curve; as a rule, active = well fitted curve in the direction sought with a large enough effect; inconclusive = small, poorly fitted or top-dose-only effect, or another doubt; inactive = no such curve, though single readings can be large; an effect the other way counts as inactive or inconclusive.
SMILES,TbPYK inhibitor,LmPK inh,VACV Venus inh,RE007 growth inh,VACV mCherry inh,AMA1-RON2 inh
CC(=O)NCCCNC(=S)NCCCN(Cc1ccc(Cl)cc1)c1ccc(Br)cn1,0,-,11.2µM,-,?,-
Cc1csc[n+]1CC(=O)c1ccc(I)cc1,-,-,0,-,0,-
COc1ccc(CCN2CCC(CNC(=O)c3cnn(-c4ccc(C)cc4)c3C3CCN(C(=O)OC(C)(C)C)CC3)CC2)cc1,0[15.4 µM],-,11.2µM,-,?,-
CC1CCC(C)(NS(=O)(=O)OCC(Cl)(Cl)Cl)CC1 (centres undefined),0,0,0,0,0,0
O=C(c1cccnc1)C1CCCN(Cc2ccc3c(c2)CN(C(=O)c2cccs2)CCO3)C1 (centres undefined),-,-,0,-,0,-
CC1CC2(C)Oc3ccccc3CC2C(C)C1CNCCCN(C)C (centres undefined),0,0,14µM,0,?,0
COc1ccc2c(c1)CCc1cnc(-n3ncc(C(=O)NC4CCOC4)c3C3CC3)nc1-2 (centres undefined),-,-,0,-,0,-
COc1ccc(N2C(=O)NC(=O)/C(=C/c3ccc([N+](=O)[O-])s3)C2=O)cc1,12.6µM,0,-,?,-,0
COC(=O)c1ccccc1-c1cc(C)cc2c1OC(CNC(=O)c1cc(C)on1)C2 (centres undefined),-,-,0,-,0,-
C=C1CC2(CC(c3ccccc3)OC(c3ccccc3)C2)OC1=O (centres undefined),0,-,?,0,11µM,0
Cc1ccc(S(=O)(=O)N(C)/N=C/c2ccc(N(C)C)cc2)cc1,0,0,0,0,?,25µM
NC(=O)c1ccccc1OCCOc1ccc(Br)cc1,0,0,?,0,0,0
O=C(Nc1nc(-c2ccco2)c(-c2ccco2)s1)C1CC(=O)N(c2ccc3c(c2)OCCO3)C1 (centres undefined),?,0,0,0,0,10µM
Cc1cc(C)nc(N/N=C/c2sccc2C)n1,0,?,0,0,0,0
COc1cccc(-c2sc3ccccc3c2-c2ccc(OCCN(C)C)cc2)c1,0,-,?,?,14µM,?
O=C(Nc1nc(-c2ccccn2)cs1)c1ccccc1-n1cnnn1,?,0,0,0,1.3µM,0
CC1=CC(C)(C)n2c(O)c(N=NC(N)=S)c3c(C)c(C)cc1c32,0,0,-,0,-,0
COc1cc(OC)c(OC)cc1/C=C1/Cc2ccccc2C1=O,0,0,-,0,-,0
S=C(NCc1ccccn1)Nc1cccc(Cl)c1,0,0,0,0,0,0
O=C(N/N=C/c1cc(Br)ccc1O)c1ccncc1,0,0,0,0,?,0
CCC1C/C(=C\c2cc(OC)c(OC)cc2OC)C(=O)/C(=C/c2cc(OC)c(OC)cc2OC)C1 (centres undefined),0,0,-,0,-,22µM
CCc1nc(N2CCN(C(=O)c3ccco3)CC2)c2c3c(sc2n1)CCCC3,0,0,0,0,0,0
CCCC(=O)NC1=C(Cl)C(=O)c2ccccc2C1=O,?,-,0,7.08µM,0,0
CCOc1ccc2c(c1)/C(=N/N1C(=O)c3ccccc3C1=O)C(=O)N2,0,0,0,0,0,0
CCN1C(=O)/C(=C2\C=Cc3ccccc3N2CC)SC1=S,0,0,0,0,0,1.2µM
SMILES,TbPYK inhibitor,LmPK inh,VACV Venus inh,RE007 growth inh,VACV mCherry inh,AMA1-RON2 inh
CCOc1cc(/C=C/C(=O)c2ccc3c(c2)OCCO3)ccc1OCC(=O)N(C)C,0,0,10µM,0,10µM,0
Cc1nnc(N2CCC(C(=O)NCc3ccc(N(C)C)cc3)CC2)c2nn(-c3ccccc3)c(C)c12,0,-,13µM,-,13µM,-
CCCCn1c(SCC(=O)c2ccc(O)c(O)c2)nc2ccsc2c1=O,0,0,?,0,22µM,0
COc1ccccc1CN1CCOc2ccc(C(C)(O)COc3ccccc3)cc2C1 (centres undefined),-,-,0,-,0,-
COc1ccccc1CNC(=O)c1cnn(-c2nccc(-c3cccs3)n2)c1C,-,-,0,-,0,-
Nc1nc2c([nH]c(=S)n2C2OC(CO)C(O)C2O)c(=O)[nH]1 (centres undefined),-,-,0,-,0,-
Cc1occc1C(=O)N/N=C/C=C/c1ccc(N(C)C)cc1,0,0,-,0,-,0
CCN(CC)CCOC(=O)c1ccc(N)cc1Cl,0,-,-,-,-,-
O=C(N=c1nc2ccccn2s1)c1ccccc1,?,3.5µM,0,0,0,0
O=C(CCc1ccccc1)NC1(Cc2ccccc2)CCN(CCc2cccs2)C1=O (centres undefined),0,-,0,0,0,0
O=S(=O)(c1cc(O)ccc1O)c1cccc2c(S(=O)(=O)c3cc(O)ccc3O)cccc12,?,-,0,0,0,8.9µM
CC(C)(C)c1cc(CCC(=O)NCC2CCCO2)cc(C(C)(C)C)c1O (centres undefined),0,0,0,0,4µM,0
CCCCNc1c(-c2ccc(-c3ccc(OC)cc3)c(OC)c2)nc2ccccn12,0,-,?,?,31.6µM,0
CC(=O)NCC(=O)NCC1Cc2cc(C)cc(-c3ccccn3)c2O1 (centres undefined),-,-,0,-,0,-
Cc1ccc(-c2nn(-c3ccccc3)cc2C=C2C(=O)CC(C)(C)CC2=O)cc1,?,0,0,0,0[1.46 µM],0
CCN(CC(=O)Nc1ccc(OC)cc1)C(=O)c1ccc2c(c1)NC(=O)C(C)S2 (centres undefined),28µM,-,0,0,0,0
COc1ccccc1Nc1nc(NCc2ccco2)c2ccccc2n1,0,0,0,0,?,0
O=C(NCc1cccnc1)/C(=C\c1ccc(-c2cccc(Cl)c2)o1)S(=O)(=O)c1ccccc1,0,0,10µM,0,11.2µM,0
COc1ccc(Cl)cc1S(=O)(=O)N1CCN(C(=O)c2n[nH]c(=O)c3ccccc23)CC1,0,-,?,0,28µM,0
O=C(NCCc1ccncc1)c1cnn(-c2ncc3c(n2)-c2ccccc2CCC3)c1C1CC1,-,-,0,-,0,-
c1ccc(-c2nnc(-c3ccccn3)s2)nc1,?,13µM,0,0,0,0
CN(C)c1ccc(N/C=C/C(=O)c2ccco2)cc1,?,7.08µM,0,0,0,0
Cc1nc([N+](=O)[O-])c(Br)n1CC(=O)c1ccc2ccccc2c1,0,0,1.6µM,0,1.1µM,0
CCN(CCC(=O)O)c1ccc(/C=C/c2ccnc3ccccc23)cc1,-,-,0,-,0,-
Cc1ccccc1-n1c(Cc2cccs2)n[nH]c1=S,?,8.91µM,0,0,0,0
CNC(=O)c1nnsc1S(=O)c1ccc(Cl)cc1 (centres undefined),0,0,0,35.5µM,0,0
CCCCCCCCCCCCCCCC[n+]1ccc(/C=N/O)cc1,0,0,10µM,?,11µM,0
COc1cccc(OC)c1CN1CCC2(CCC(CNC(=O)c3ccccc3)O2)CC1 (centres undefined),-,-,0,-,0,-

# High-throughput results from PubChem.
